Read-out in assay [1]: Tumor necrosis factor receptor superfamily member 6 (Homo sapiens) (UniProt P25445)
Kind of assay: LTEA_HepaRG_FAS: Life Technologies and Expression Analysis (LTEA) Assay for Fas cell surface death receptor (FAS) using HepaRG (AID 2283447). The conditions noted are these: mRNA level, 48 h; actives raise or lower the signal. A digest of the protocol:
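FAS transcript level was measured by TaqMan qRT-PCR against three housekeeping genes after 48 h chemical exposure. Cells were HepaRG, 0.5% DMSO vehicle, with a top concentration of 100 uM and half-log dilutions over eight points, in duplicate.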

Read-out in assay [2]: Fatty acid synthase (Homo sapiens) (UniProt P49327)
The experiment in a line: LTEA_HepaRG_FASN: Life Technologies and Expression Analysis (LTEA) Assay for Fatty Acid Synthase (FASN) using HepaRG (AID 2283448). The conditions noted are these: mRNA level, 48 h; actives raise or lower the signal. In outline: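 FASN expression changes, up or down relative to 0.5% DMSO, were measured by qRT-PCR in human HepaRG cells after 48 h treatment with chemicals at eight concentrations (half-log steps from 100 uM).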

Read-out in assay [3]: Cyclin D2 (CCND2), CCND2 (gene 894)
Kind of assay: LTEA_HepaRG_CCND2: Life Technologies and Expression Analysis (LTEA) Assay for Cyclin D2 (CCND2) using HepaRG (AID 2283449). The conditions noted are these: mRNA level, 48 h; actives raise or lower the signal. In outline: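 Read-out is CCND2 mRNA level measured by qRT-PCR in human HepaRG liver cells and normalised to three housekeeping genes. Chemicals were applied for 48 h at up to 100 uM, with gain or loss fitted relative to 0.5% DMSO.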

Read-out in assay [4]: Cyclin Dependent Kinase Inhibitor 1A (CDKN1A), CDKN1A (gene 1026)
The experiment in a line: LTEA_HepaRG_CDKN1A: Life Technologies and Expression Analysis (LTEA) Assay for Cyclin Dependent Kinase Inhibitor 1A (CDKN1A) using HepaRG (AID 2283450). The following applies: mRNA level, 48 h; actives raise or lower the signal. A digest of the protocol:
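Differentiated human HepaRG cells, pre-cultured 48 h, were exposed in duplicate for 48 h in serum-free induction medium to eight half-log concentrations up to 100 uM (0.5% DMSO). CDKN1A mRNA was measured by qRT-PCR, normalized to ACTB/GAPDH/POLR2A, bidirectionally fitted versus DMSO.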

Read-out in assay [5]: Cyclin D1 (CCND1), CCND1 (gene 595)
The experiment in a line: LTEA_HepaRG_CCND1: Life Technologies and Expression Analysis (LTEA) Assay for Cyclin D1 (CCND1) using HepaRG (AID 2283451). The conditions noted are these: mRNA level, 48 h; actives raise or lower the signal. A digest of the protocol: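 Differentiated human HepaRG cells in serum-free induction medium were exposed 48 h to eight half-log concentrations up to 100 uM in 0.5% DMSO; mRNA quantified by TaqMan qRT-PCR, normalized to ACTB, GAPDH, POLR2A, fitted bidirectionally versus DMSO.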

Read-out in assay [6]: flavin-containing dimethylaniline monooxygenases 3 (FMO3), FMO3 (gene 2328)
Kind of assay: LTEA_HepaRG_FMO3: Life Technologies and Expression Analysis (LTEA) Assay for flavin-containing dimethylaniline monooxygenases 3 (FMO3) using HepaRG (AID 2283453). The following applies: mRNA level, 48 h; actives raise or lower the signal. In outline: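 Differentiated HepaRG cells in serum-free induction medium, exposed 48 h in duplicate to 8 half-log concentrations up to 100 uM in 0.5% DMSO. FMO3 mRNA by qRT-PCR, normalized to ACTB, GAPDH, POLR2A; bidirectional fit vs DMSO.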

Read-out in assay [7]: Cytochrome P450 (CYP1A1), CYP1A1 (gene 1543)
The experiment in a line: LTEA_HepaRG_CYP1A1: Life Technologies and Expression Analysis (LTEA) Assay for Cytochrome P450 (CYP1A1) using HepaRG (AID 2283454). The conditions noted are these: mRNA level, 48 h; actives raise or lower the signal. In outline: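 Differentiated HepaRG cells in serum-free induction medium were exposed in duplicate for 48 h to eight half-log concentrations up to 100 uM in 0.5% DMSO. CYP1A1 mRNA was quantified by TaqMan qRT-PCR, normalized to ACTB, GAPDH and POLR2A.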

Read-out in assay [8]: CFLAR gene, CFLAR (gene 8837)
The experiment in a line: LTEA_HepaRG_CFLAR: Life Technologies and Expression Analysis (LTEA) Assay for CFLAR gene using HepaRG (AID 2283455). The conditions noted are these: mRNA level, 48 h; actives raise or lower the signal. A digest of the protocol:
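HepaRG, 48 h exposure, 8-pt conc-response (100 uM top, half-log), 0.5% DMSO vehicle, duplicates. CFLAR expression by qRT-PCR; ACTB/GAPDH/POLR2A normalization; gain or loss fit vs DMSO baseline.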

Read-out in assay [9]: Forkhead box O1 (FOXO1), FOXO1 (gene 2308)
The experiment in a line: LTEA_HepaRG_FOXO1: Life Technologies and Expression Analysis (LTEA) Assay for Forkhead box O1 (FOXO1) using HepaRG (AID 2283456). The following applies: mRNA level, 48 h; actives raise or lower the signal. A digest of the protocol:
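Readout is FOXO1 transcript level by multiplexed qRT-PCR against three housekeeping genes, curve-fitted in both directions relative to 0.5% DMSO vehicle. Human HepaRG cultures received chemicals for 48 h, up to 100 uM in half-log steps.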

Read-out in assay [10]: Forkhead box O3 (FOXO3), FOXO3 (gene 2309)
Kind of assay: LTEA_HepaRG_FOXO3: Life Technologies and Expression Analysis (LTEA) Assay for Forkhead box O3 (FOXO3) using HepaRG (AID 2283459). The conditions noted are these: mRNA level, 48 h; actives raise or lower the signal. In outline: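 HepaRG, 48 h post-dose; 8 conc., half-log from 100 uM, 0.5% DMSO, duplicates; serum-free induction medium. Readout: FOXO3 mRNA, TaqMan qRT-PCR, housekeeping-normalized. Bidirectional curve fit vs DMSO baseline.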

Read-out in assay [11]: ABC Transporter (ABCB1), ABCB1 (gene 5243)
The experiment in a line: LTEA_HepaRG_ABCB1: Life Technologies and Expression Analysis (LTEA) Assay for ABC Transporter (ABCB1) using HepaRG (AID 2283460). The following applies: mRNA level, 48 h; actives raise or lower the signal. In outline:
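Expression of ABCB1 was quantified by qRT-PCR against three housekeeping genes after human HepaRG cultures received test chemicals for 48 hours. Concentrations spanned eight half-log steps topping at 100 uM in 0.5% DMSO; gain or loss of signal was fitted relative to vehicle.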

Read-out in assay [12]: growth arrest and DNA damage 45 (GADD45B), GADD45B (gene 4616)
Kind of assay: LTEA_HepaRG_GADD45B: Life Technologies and Expression Analysis (LTEA) Assay for growth arrest and DNA damage 45 (GADD45B) using HepaRG (AID 2283461). The conditions noted are these: mRNA level, 48 h; actives raise or lower the signal. In outline: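 Differentiated HepaRG cells, plated 48 h then switched to serum-free induction medium, were exposed 48 h in duplicate to eight half-log concentrations from 100 uM in 0.5% DMSO; mRNA quantified by qRT-PCR, normalized to ACTB/GAPDH/POLR2A, bidirectional fit versus DMSO.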

Read-out in assay [13]: ABC Transporter (ABCC3), ABCC3 (gene 8714)
Kind of assay: LTEA_HepaRG_ABCC3: Life Technologies and Expression Analysis (LTEA) Assay for ABC Transporter (ABCC3) using HepaRG (AID 2283462). The following applies: mRNA level, 48 h; actives raise or lower the signal. In outline: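 HepaRG cells in serum-free induction medium were exposed for 48 h in duplicate to 8-point half-log concentrations topping at 100 uM in 0.5% DMSO. ABCC3 mRNA was measured by qRT-PCR normalized to ACTB, GAPDH and POLR2A, with bidirectional fitting versus DMSO.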

Read-out in assay [14]: ABC Transporter (ABCB11), ABCB11 (gene 8647)
Kind of assay: LTEA_HepaRG_ABCB11: Life Technologies and Expression Analysis (LTEA) Assay for ABC Transporter (ABCB11) using HepaRG (AID 2283463). The conditions noted are these: mRNA level, 48 h; actives raise or lower the signal. In outline: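 ABCB11 transcript levels are read by Fluidigm TaqMan qRT-PCR after 48 h chemical treatment of human HepaRG cells. Concentrations span 100 uM downward in half-log steps with 0.5% DMSO; gain or loss is fitted against DMSO controls.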

Assay [15] can be described thus: CEETOX_H295R_CORTIC: CeeTox H295R High-throughput Steroidogenesis Assay for Corticosterone (CORTIC) (AID 2283437).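 Further: corticosterone secreted into medium quantified by mass spectrometry.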 The following applies: actives raise or lower the signal. In outline:
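Corticosterone secreted into medium is measured by reverse-phase HPLC with tandem MS following liquid-liquid extraction. Cells are forskolin-stimulated (10 uM, 48 h) before 48 h test exposure; activity fitted in both directions against DMSO.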

A short description of assay [16]: CEETOX_H295R_DOC: CeeTox H295R High-throughput Steroidogenesis Assay for DOC (AID 2283439). The conditions noted are these: actives raise or lower the signal. A digest of the protocol:
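Readout: 11-deoxycorticosterone in culture medium by reverse-phase C18 HPLC with ESI+ tandem MS after MTBE extraction. Cells: H295R, forskolin-primed (10 uM, 48 h), chemical-treated 48 h; DMSO 0.1% final. Activity fitted bidirectionally versus DMSO.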

Assay [17] can be described thus: CEETOX_H295R_ESTRADIOL: CeeTox H295R High-throughput Steroidogenesis Assay for Estradiol (AID 2283440).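 Further: estradiol secreted into medium quantified by LC-MS/MS after dansyl derivatisation.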 The conditions noted are these: actives raise or lower the signal. In outline:
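H295R adrenocortical cells were prestimulated with 10 uM forskolin for 48 h, then exposed to test chemical in 0.1% DMSO for 48 h. Medium estradiol was extracted with MTBE, dansyl-derivatized and quantified by HPLC-MS/MS; bidirectional fit versus DMSO.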

Assay [18] can be described thus: CEETOX_H295R_ESTRONE: CeeTox H295R High-throughput Steroidogenesis Assay for Estrone (AID 2283441).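 Further: estrone secreted into medium measured by LC-MS/MS after dansyl derivatization.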 The following applies: actives raise or lower the signal. In outline: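 H295R cells prestimulated 48 h with 10 uM forskolin, then exposed 48 h to chemicals in 0.1% DMSO final; estrone in medium extracted with MTBE, dansyl-derivatized, quantified by HPLC-MS/MS; bidirectional fitting versus DMSO, viability by MTT.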

Assay [19] can be described thus: CEETOX_H295R_PROG: CeeTox H295R High-throughput Steroidogenesis Assay for Progesterone (PROG) (AID 2283442).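 On AC50: human H295R adrenal cells primed with 10 µM forskolin before dosing.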 The following applies: actives raise or lower the signal. In outline: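 H295R human adrenal cells were prestimulated with 10 uM forskolin for 48 h, then exposed to test chemical (0.1% DMSO final) for 48 h. Medium progesterone was MTBE-extracted and quantified by HPLC-MS/MS, with bidirectional fitting against DMSO.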

Experimental findings from PubChem BioAssay (EPA / NIEHS) are described below.

The AC50 is the concentration giving half of the maximal activity seen.

The source made the active and inactive calls. How the source made its calls: active means hit-call score of the fitted dose curve at least 0.9, where 1 is the maximum; inactive means score below 0.9.

Fatty acid synthase (Homo sapiens), sequence (P49327 whole entry, looked up): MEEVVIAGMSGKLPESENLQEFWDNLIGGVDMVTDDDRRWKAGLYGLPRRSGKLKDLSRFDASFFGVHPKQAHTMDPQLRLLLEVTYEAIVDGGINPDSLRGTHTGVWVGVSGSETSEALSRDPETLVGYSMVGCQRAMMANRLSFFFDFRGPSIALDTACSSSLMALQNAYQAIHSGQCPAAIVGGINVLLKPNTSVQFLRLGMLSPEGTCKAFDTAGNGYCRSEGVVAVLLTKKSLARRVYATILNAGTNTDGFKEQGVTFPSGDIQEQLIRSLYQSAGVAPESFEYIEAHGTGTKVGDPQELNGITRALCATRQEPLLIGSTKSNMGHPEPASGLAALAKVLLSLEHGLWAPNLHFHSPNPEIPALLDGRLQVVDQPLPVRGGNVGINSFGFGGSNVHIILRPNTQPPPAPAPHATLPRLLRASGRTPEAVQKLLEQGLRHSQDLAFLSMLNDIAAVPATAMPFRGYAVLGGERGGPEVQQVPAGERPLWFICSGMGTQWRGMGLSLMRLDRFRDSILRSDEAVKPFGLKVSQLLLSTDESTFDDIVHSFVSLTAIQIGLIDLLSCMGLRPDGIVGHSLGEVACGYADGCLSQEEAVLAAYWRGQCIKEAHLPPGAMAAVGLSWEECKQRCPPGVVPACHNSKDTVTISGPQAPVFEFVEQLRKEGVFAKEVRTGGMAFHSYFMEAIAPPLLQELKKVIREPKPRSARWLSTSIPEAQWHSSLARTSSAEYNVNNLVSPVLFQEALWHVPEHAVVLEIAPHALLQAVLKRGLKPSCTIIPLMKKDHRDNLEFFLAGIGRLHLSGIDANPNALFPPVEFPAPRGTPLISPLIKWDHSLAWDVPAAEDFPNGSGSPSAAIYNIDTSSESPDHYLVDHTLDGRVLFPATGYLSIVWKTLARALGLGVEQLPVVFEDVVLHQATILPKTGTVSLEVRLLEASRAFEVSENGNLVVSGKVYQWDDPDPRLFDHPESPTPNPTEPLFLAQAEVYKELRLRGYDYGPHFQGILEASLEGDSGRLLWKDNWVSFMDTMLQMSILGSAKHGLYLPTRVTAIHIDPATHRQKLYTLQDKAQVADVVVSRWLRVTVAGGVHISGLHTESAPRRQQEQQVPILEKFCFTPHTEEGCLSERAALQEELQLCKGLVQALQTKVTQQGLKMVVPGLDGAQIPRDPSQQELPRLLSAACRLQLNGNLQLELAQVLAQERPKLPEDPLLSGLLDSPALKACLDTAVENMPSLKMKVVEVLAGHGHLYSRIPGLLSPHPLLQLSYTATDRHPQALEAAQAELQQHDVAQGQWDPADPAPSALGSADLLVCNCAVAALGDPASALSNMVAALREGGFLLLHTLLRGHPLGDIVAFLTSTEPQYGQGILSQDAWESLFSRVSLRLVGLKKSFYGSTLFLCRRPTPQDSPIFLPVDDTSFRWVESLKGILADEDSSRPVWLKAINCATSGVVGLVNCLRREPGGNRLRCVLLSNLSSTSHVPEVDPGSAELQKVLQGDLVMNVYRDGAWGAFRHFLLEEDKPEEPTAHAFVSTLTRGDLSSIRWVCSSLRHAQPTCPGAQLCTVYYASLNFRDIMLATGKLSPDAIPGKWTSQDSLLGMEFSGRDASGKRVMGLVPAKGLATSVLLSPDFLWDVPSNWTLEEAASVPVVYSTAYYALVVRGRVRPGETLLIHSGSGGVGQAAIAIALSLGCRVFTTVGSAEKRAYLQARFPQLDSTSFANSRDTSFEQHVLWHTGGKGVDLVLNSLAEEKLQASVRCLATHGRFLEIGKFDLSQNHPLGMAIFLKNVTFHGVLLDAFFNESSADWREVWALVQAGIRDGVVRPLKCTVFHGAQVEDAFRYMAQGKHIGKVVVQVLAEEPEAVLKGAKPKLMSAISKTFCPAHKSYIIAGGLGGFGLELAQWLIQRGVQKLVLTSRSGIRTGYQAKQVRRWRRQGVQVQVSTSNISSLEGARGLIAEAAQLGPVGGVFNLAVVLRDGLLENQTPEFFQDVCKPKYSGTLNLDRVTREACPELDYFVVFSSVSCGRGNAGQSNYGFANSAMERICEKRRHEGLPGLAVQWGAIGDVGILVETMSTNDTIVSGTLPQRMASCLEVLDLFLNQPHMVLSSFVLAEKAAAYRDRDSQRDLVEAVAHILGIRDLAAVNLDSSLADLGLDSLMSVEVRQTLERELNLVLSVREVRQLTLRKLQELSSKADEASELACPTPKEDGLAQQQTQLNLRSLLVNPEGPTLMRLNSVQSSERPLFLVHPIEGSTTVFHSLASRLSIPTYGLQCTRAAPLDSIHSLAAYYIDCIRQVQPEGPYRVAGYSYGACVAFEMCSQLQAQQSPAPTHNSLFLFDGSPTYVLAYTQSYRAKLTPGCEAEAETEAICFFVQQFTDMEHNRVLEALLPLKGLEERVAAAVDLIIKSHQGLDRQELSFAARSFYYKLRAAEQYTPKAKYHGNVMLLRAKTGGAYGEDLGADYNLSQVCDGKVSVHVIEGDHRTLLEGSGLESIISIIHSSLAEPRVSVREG

For the compound `N#Cc1cccnc1`, the result in assay [1], in assay [2], in assay [3], in [4], in assay [5] and in assay [6] was inactive. For the same compound, the compound was called inactive in assay [7], in assay [8], in assay [9], in assay [10], in assay [11] and in [12]. The call in [13] and in [14] was inactive.
With `Oc1cccc(-c2ccccc2)c1`, the compound was called inactive in assay [15], in assay [16], in assay [17] and in assay [18]. Moreover, the AC50 in assay [19] is 10 µM (active).
In the case of `O=C(O)C1(c2ccc3c(c2)OC[C@H](Cc2ccc(-c4ccccc4)cc2)[C@H]3O)CCCC1`, the call in assay [1], in assay [3], in assay [5], in assay [8], in [10] and in assay [11] was inactive. Besides, in [14], the compound was called inactive. Also, the AC50 is 50 µM (active) in [2]; 80.2 µM (active) in assay [4]; 81.8 µM (active) in assay [6]; 23.3 µM (active) in assay [7]; 50 µM (active) in assay [9]; 86.9 µM (active) in assay [12]. Besides, the AC50 in [13] was 75.7 µM (active).
Take `Clc1cccc(Cl)c1`: the outcome in assay [1], in assay [2], in assay [3], in [4], in assay [5] and in [6] was inactive. The call in assay [8], in [9], in [10], in [11], in assay [12] and in assay [13] was inactive. Further, the outcome in assay [14] was inactive. In assay [7], the AC50 was 78.1 µM (active).
With `CC(C)(COCC1CO1)COCC1CO1` (stereo unspecified), the call in assay [15], in assay [16], in assay [17], in assay [18] and in [19] was inactive.
For the compound `Cc1cc(C)cc(C)c1`, the compound was called inactive in [19], in [2], in assay [3], in assay [4], in assay [5] and in [6]. In addition, the result in assay [7], in [8], in [9], in assay [10], in assay [11] and in assay [12] was inactive. The compound was classed as inactive in assay [13] and in assay [14].
